Results published in PubChem BioAssay (NCATS).
Results filed as inconclusive are left out. Unmarked numbers belong to inactive results. Calls come from the whole dose curve; as a rule, active = well fitted curve in the direction sought with a large enough effect; inconclusive = small, poorly fitted or top-dose-only effect, or effect the other way, or another doubt; inactive = no such curve, though single readings can be large or run the other way.

Target: Transient receptor potential cation channel subfamily V member 1 (Homo sapiens) (UniProt Q8NER1)
Sequence (Q8NER1 whole entry, looked up): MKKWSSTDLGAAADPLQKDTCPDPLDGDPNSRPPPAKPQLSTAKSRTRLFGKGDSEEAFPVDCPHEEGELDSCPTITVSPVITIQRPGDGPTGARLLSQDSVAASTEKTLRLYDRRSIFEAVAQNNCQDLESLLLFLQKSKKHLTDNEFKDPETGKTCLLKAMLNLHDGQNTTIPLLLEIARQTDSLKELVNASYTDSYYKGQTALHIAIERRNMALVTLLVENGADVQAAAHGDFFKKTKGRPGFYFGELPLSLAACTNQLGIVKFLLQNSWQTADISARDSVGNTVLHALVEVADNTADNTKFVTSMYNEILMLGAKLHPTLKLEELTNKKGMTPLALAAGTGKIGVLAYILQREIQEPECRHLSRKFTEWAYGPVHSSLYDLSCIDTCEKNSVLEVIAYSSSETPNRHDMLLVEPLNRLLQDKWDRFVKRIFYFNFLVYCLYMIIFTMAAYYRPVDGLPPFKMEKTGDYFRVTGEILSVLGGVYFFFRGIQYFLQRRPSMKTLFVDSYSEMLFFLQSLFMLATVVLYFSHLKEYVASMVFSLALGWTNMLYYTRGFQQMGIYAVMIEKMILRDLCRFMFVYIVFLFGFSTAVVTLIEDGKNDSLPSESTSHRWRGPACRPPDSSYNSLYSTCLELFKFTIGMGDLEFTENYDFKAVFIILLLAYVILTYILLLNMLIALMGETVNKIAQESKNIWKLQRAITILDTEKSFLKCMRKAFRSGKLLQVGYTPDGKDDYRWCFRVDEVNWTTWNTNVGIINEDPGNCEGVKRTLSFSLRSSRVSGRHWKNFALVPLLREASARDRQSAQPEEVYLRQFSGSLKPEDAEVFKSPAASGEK
Test: HTS Assay for Compounds that Act as Enhancers of the Vanilloid Receptor 1 (AID 488979); note: 0% is about no effect
Settings: TRPV1-expressing cells, enhancer of channel activity, stimulated with capsaicin at EC20; series mostly up to 41.7 µM; activity change, positive = enhancement: at the top concentration
Description: The transient receptor potential ion channel, family V, number 1, (TRPV1) is one of the most important molecular transducers of painful stimuli and a potential target for analgesic drug development. Although recent clinical trials with orthosteric antagonists have not produced a successful drug because of a hyperthermia side effect and their tendency to block thermal noxious pain, this ion channel is undeniably well placed in the pain pathway, and the idea of blocking pain signals before they enter the CNS is an excellent concept and of proven efficacy when TRPV1 agonists are used. We propose a new approach involving allosteric modulation to impose an activity-dependent constraint within the context of inflammation and tissue damage that would alter the responsiveness of the channel in a way that an orthosteric vanilloid antagonist cannot achieve. We believe that the allosteric modulator approach has not been explored for this target.
The main goal of this proposal is to identify additional, new, potent allosteric modulators of TRPV1 that can be used to investigate TRPV1 function. Our recent report provides evidence of proof of concept, but the compounds are just at the edge of utility in terms of potency. […] The question of whether they can be used as analgesic agents is complex, but if suitable compounds are identified then testing for analgesic properties will be conducted.
Upon TRPV1 activation in TRPV1 cells, the channel opens and extracellular cations flow through the channel into the cytosol. A calcium binding dye (Fluo-8) becomes fluorescent when bound to calcium. This dye is pre-loaded into cells and is used as a marker for calcium influx.
The amount of accumulated calcium is precisely quantified using the FDSS kinetic reader and the calcium dye.
For the HTS assay, freshly prepared cells are plated at a density of 2000/well in 3 ul medium in 1536-well plates and cultured overnight at 35.5C. Cells will be loaded with 1 ul of the homogeneous calcium dye (ABD Bioquest) at room temperature for 40 to 90 minutes. Plates will be loaded into the FDSS kinetic reader and a 1 sec / cycle for 10 second baseline signal will be measured. Compound library will then be added with a pintool at 23 nl and measured kinetically for 3 minutes. This portion of the read is considered the agonist portion of the screen. Following the 3 minutes of incubation, an on board pipettor will deliver 1 ul of capsaicin for a final concentration equal to the EC20. Signal will be measured kinetically for an additional 2 minutes. This portion of the read is considered the allosteric enhancer portion of the screen.
The FDSS reader has a standard filter set capable of measuring calcium bound Fluo-8 (ex=480 and em=520 nm).

SMILES	activity change, positive = enhancement
N.N.N.N.N.N.N.N.N.N.N.N.N.N.O.O.[Cl-].[Cl-].[Cl-].[Cl-].[Cl-].[Cl-].[Ru].[Ru].[Ru]	-2.88%
CN(CCOc1ccc(C[C@H](Nc2ccccc2C(=O)c2ccccc2)C(=O)O)cc1)c1ccccn1	-14.1%
Cc1cn([C@H]2C[C@@H](N=[N+]=[N-])[C@@H](CO)O2)c(=O)[nH]c1=O	5.44%
OC[C@H]1O[C@@H](n2cnc3c(N[C@H]4CC5CCC4C5)ncnc32)[C@H](O)[C@@H]1O (stereo not given in full)	1.06%
CCn1c(=O)c2[nH]c(-c3ccccc3)nc2n(CC)c1=O	5.58%
Nc1ncnc2c1ncn2[C@@H]1O[C@H](CO)[C@H](O)[C@H]1O	7.14%
NCCNC(=O)c1ccc(Cl)cc1	-9.8%
CCCC(=O)NCCc1c2n(c3ccc(OC)cc13)Cc1ccccc1-2	-21.3%
Nc1ncnc2c1ncn2[C@@H]1O[C@H](C(=O)NC2CC2)[C@H](O)[C@H]1O	8.51%
C[C@H]1CC2[C@@H]3CCC4=CC(=O)C=C[C@]4(C)[C@@]3(Cl)[C@@H](O)C[C@]2(C)[C@@]1(O)C(=O)CO (stereo not given in full)	11.7%
Nc1nc(SCc2ccc([N+](=O)[O-])cc2)c2ncn([C@@H]3O[C@H](CO)[C@H](O)[C@H]3O)c2n1	2.6%
CCSC(N)=Nc1ccc(C(F)(F)F)cc1	-13.2%
NC(=O)C1=CN(C2OC(COP(=O)(O)OP(=O)(O)OC[C@H]3O[C@@H](n4cnc5c(N)ncnc54)[C@H](OP(=O)(O)O)[C@H]3O)C(O)C2O)C=CC1 (stereo not given in full)	-3.16%
CNc1ncnc2c1ncn2[C@@H]1O[C@H](CO)[C@H](O)[C@H]1O	5.05%
COC(=O)c1c(-c2cc(OC)c(OC)c(OC)c2)c2ccc(OCc3ccccn3)cc2c(=O)n1-c1ccc(N)cc1	-11.9%
N[C@H](Cc1ccc(O)c(O)c1)C(=O)O	5.28%
CN1C[C@H](C(=O)N[C@]2(C)O[C@@]3(O)C4CCCN4C(=O)[C@H](Cc4ccccc4)N3C2=O)C[C@@H]2c3cccc4[nH]cc(c34)C[C@H]21 (stereo not given in full)	21%
COc1cc(=O)n(C)c2c(OCC(O)C(C)(C)O)cccc12 (stereo not given)	-2.31%
O=[N+]([O-])c1ccc(CSc2ncnc3c2ncn3[C@@H]2O[C@H](CO)[C@H](O)[C@H]2O)cc1	4.07%
Nc1nc(Nc2ccccc2)nc2c1ncn2[C@@H]1O[C@H](CO)[C@H](O)[C@H]1O	3.44%

SMILES	activity change, positive = enhancement
CN(C)C1C(=O)C(C(N)=O)=C(O)[C@@]2(O)C(=O)C3=C(O)c4c(O)ccc(Cl)c4[C@@H](O)C3C[C@@H]12 (stereo not given in full)	-6.18%
CSc1nc(N)c2ncn([C@@H]3O[C@H](COP(=O)(O)OP(=O)(O)O)[C@H](O)[C@H]3O)c2n1	-2.26%
OC[C@H]1O[C@@H](n2cnc3c(NC4CCCC4)ncnc32)[C@H](O)[C@H]1O	4.28%
NC(=NCCC[C@H](N)C(=O)O)NO	4.24%
CCCCCCCCCCCCCCC/C=C/[C@@H](O)[C@H](NC(=O)CCCCCCCCCCCCC)OC (tested in a mixture with another compound)	-2.35%
NC(=S)NCCCC(N)C(=O)O (stereo not given)	-2.68%
CCCCC#Cc1nc(N)c2ncn([C@@H]3O[C@H](C(=O)NCC)[C@@H](O)[C@H]3O)c2n1	-8.18%
OC[C@H]1O[C@@H](n2cnc3c(Nc4ccccc4)ncnc32)[C@H](O)[C@H]1O	-8.77%
CN=C(N)NCCCC(N)C(=O)O (stereo not given)	-6.98%
N=C1Sc2ccccc2C2=NCCCN12	-3.52%
COc1c2c(nc3ccccc13)OC(C(C)(O)CO)C2 (stereo not given)	-17%
NC(=S)c1ccc[n+]([C@@H]2O[C@@H](COP(=O)([O-])OP(=O)(O)OC[C@H]3O[C@@H](n4cnc5c(N)ncnc54)[C@H](OP(=O)(O)O)[C@H]3O)C(O)C2O)c1 (stereo not given in full)	2.1%
CNC(=O)[C@H]1O[C@@H](n2cnc3c(NCc4ccc(N)cc4)ncnc32)[C@H](O)[C@H]1O	4.89%
COc1ccc(CCNC[C@@H](O)c2ccc(O)cc2)cc1OC	-7.03%
CN1C(=O)CCC1c1cccnc1 (stereo not given)	2.57%
COc1ccc2c(c1)c(CC(=O)O)c(C)n2Cc1ccc(F)cc1	-2.97%
NCC1OC(O[C@@H]2[C@H](O)[C@@H](OC3C(O)C(N)CC(N)C3OC3OC(CO)C(O)C(O)C3N)O[C@@H]2CO)C(N)C(O)C1O (stereo not given in full)	9.28%
O=C(Cc1ccc(Cl)c(Cl)c1)OCCN1CCCC1	12.1%
CN1C2CCC1CC(NC(=O)c1nn(C)c3ccccc13)C2 (stereo not given)	-5.94%
C[C@]12CCC(=O)C=C1CC[C@@H]1C2[C@@H](O)C[C@@]2(C)[C@H]1CC[C@]2(O)C(=O)CO (stereo not given in full)	6.74%
